# Reference: the supplement of paper PMC6658780
# Counter-ions that a name gives are not always drawn. ± gives the standard deviation of the averaged measurements.
# Tested on: Escherichia coli ATCC BAA-2469
# Test: percent growth inhibition of drug alone vs DMSO control; higher = more growth inhibition
# Conditions: antibiotic (0.125x MIC): none (0.1% DMSO); 7 µM
# Experimental: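 Prestwick drugs tested at 20 uM and 7 uM with an antibiotic at 0.125x MIC (16 mg/L when MIC >128 mg/L) against E. coli ATCC BAA-2469 (NDM-1) in CAMHB, 384-well plates, duplicate runs. Percent growth inhibition was computed from OD600 (24 h minus 0 h) relative to DMSO wells. Drug + DMSO-only wells are also given. […]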
row,SMILES,percent growth inhibition of drug alone
1,CCCOc1ccc2[nH]c(NC(=O)OC)nc2c1 [Oxibendazol],0.775 ± 0.31%
2,Cc1cccc(C)c1NC(=O)C1CCCCN1C (stereo not drawn) [Mepivacaine hydrochloride],-0.605 ± 0.25%
3,OC(CCN1CCCC1)(c1ccccc1)C1CCCCC1 (stereo not drawn) [Procyclidine hydrochloride],3.3 ± 1.6%
4,O=C1CN(/N=C/c2ccc([N+](=O)[O-])o2)C(=O)N1 [Nitrofurantoin],5.87 ± 5.7%
5,Cc1cc(N)c2ccccc2[n+]1CCCCCCCCCC[n+]1c(C)cc(N)c2ccccc21 [Dequalinium dichloride],2.01 ± 0.53%
6,CCCNC(C)(C)COC(=O)c1ccccc1 [Meprylcaine hydrochloride],0.029 ± 2.2%
7,Oc1c(Cl)cc(Cl)c(Cl)c1Cc1c(O)c(Cl)cc(Cl)c1Cl [Hexachlorophene],9.96 ± 8.8%
8,O=C(N[C@H](CO)[C@H](O)c1ccc([N+](=O)[O-])cc1)C(Cl)Cl [Chloramphenicol],27.7 ± 12%
9,CS(=O)(=O)c1ccc([C@@H](O)[C@@H](CO)NC(=O)C(Cl)Cl)cc1 [Thiamphenicol],4.47 ± 3.6%
10,CC[C@H]1OC(=O)[C@H](C)[C@@H](O[C@H]2C[C@@](C)(OC)[C@@H](O)[C@H](C)O2)[C@H](C)[C@@H](O[C@@H]2O[C@H](C)C[C@H](N(C)C)[C@H]2O)[C@](C)(O)C[C@@H](C)CN(C)[C@H](C)[C@@H](O)[C@]1(C)O [Azithromycin],22.2 ± 12%
11,CCCCC(CC)CNC(=N)NC(=N)NCCCCCCNC(=N)NC(=N)NCC(CC)CCCC (stereo not drawn) [Alexidine dihydrochloride],102 ± 2%
12,O=C(Nc1ccc([N+](=O)[O-])cc1Cl)c1cc(Cl)ccc1O [Niclosamide],2.78 ± 1.6%
13,Clc1cccc(Cl)c1NC1=NCCN1 [Clonidine hydrochloride],0.913 ± 1.3%
14,Cc1nnc(NS(=O)(=O)c2ccc(N)cc2)s1 [Sulfamethizole],2.42 ± 3%

# Same assay, conditions: antibiotic (0.125x MIC): none (0.1% DMSO); 20 µM
row,SMILES,percent growth inhibition of drug alone
1,CCCOc1ccc2[nH]c(NC(=O)OC)nc2c1 [Oxibendazol],2.44 ± 0.18%
2,Cc1cccc(C)c1NC(=O)C1CCCCN1C (stereo not drawn) [Mepivacaine hydrochloride],-0.545 ± 1.2%
3,OC(CCN1CCCC1)(c1ccccc1)C1CCCCC1 (stereo not drawn) [Procyclidine hydrochloride],-0.85 ± 5%
4,Cc1cc(N)c2ccccc2[n+]1CCCCCCCCCC[n+]1c(C)cc(N)c2ccccc21 [Dequalinium dichloride],12.5 ± 11%
5,CCCNC(C)(C)COC(=O)c1ccccc1 [Meprylcaine hydrochloride],-0.823 ± 0.32%
6,CCCCC(CC)CNC(=N)NC(=N)NCCCCCCNC(=N)NC(=N)NCC(CC)CCCC (stereo not drawn) [Alexidine dihydrochloride],112 ± 12%
7,O=C(Nc1ccc([N+](=O)[O-])cc1Cl)c1cc(Cl)ccc1O [Niclosamide],14.5 ± 19%
8,Clc1cccc(Cl)c1NC1=NCCN1 [Clonidine hydrochloride],3.75 ± 2.2%
9,Cc1nnc(NS(=O)(=O)c2ccc(N)cc2)s1 [Sulfamethizole],-3.23 ± 2.1%
